High-throughput results as filed in PubChem.
Hits are enriched below; roughly 7.3% of the tested compounds scored in any of these assays.
Luc counter: counter-screen: inhibitors of Kinase-Glo firefly luciferase; Q27757; Kinase-Glo luciferase, ATP luminescence, 8 min; Potency, µM (series often up to 38.3 µM), inactives show at the highest dose activity change, negative = inhibition, usual class: inhibitors; actives 0.28% (n = 200,000); AID 1379; also: % is scaled to controls: 0 for no effect and ±100 for the full control effect; nearly all actives have a fitted effect of over 60% in size
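Compound is pinned into ATP-containing buffer (10 uM ATP, imidazole pH 7.2, 7 mM MgCl2). Kinase-Glo luciferase reagent is then added. Light output is recorded following an 8-min room-temperature incubation.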
NPC1 prom act: activators of NPC1 promoter | Huh7 NPC1 promoter luciferase reporter, 24 h | Potency, µM (series often up to 9.22 µM), without a hit: at the highest dose activation, actives largely listed as activators | actives 2.4% (n = 320,000) | AID 485313; also: % of control where 0% means no effect; nearly all actives have a fitted effect of over 60% in size
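Huh7 cells stably carrying NPC1 promoter–luciferase, plated in Opti-MEM with 10% FBS for 2 h, were exposed to compound in DMSO for 24 h at 37 °C; luciferase reagent was added for 10 min and luminescence read.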
FLuc counter: firefly luciferase modulation, counter-screen for miR-21 project. actives 6.9% (n = 360,000). P08659. Potency, µM (highest dose often 57.5 µM), for the others: at the highest dose activity change, negative = inhibition, actives largely listed as inhibitors. purified FLuc, Km substrates, luminescence inhibition;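 also: plate controls were vehicle for no effect and reference inhibitor for full effect; nearly all actives have a fitted effect of over 55% in size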
Target sequence (P08659 whole entry, looked up): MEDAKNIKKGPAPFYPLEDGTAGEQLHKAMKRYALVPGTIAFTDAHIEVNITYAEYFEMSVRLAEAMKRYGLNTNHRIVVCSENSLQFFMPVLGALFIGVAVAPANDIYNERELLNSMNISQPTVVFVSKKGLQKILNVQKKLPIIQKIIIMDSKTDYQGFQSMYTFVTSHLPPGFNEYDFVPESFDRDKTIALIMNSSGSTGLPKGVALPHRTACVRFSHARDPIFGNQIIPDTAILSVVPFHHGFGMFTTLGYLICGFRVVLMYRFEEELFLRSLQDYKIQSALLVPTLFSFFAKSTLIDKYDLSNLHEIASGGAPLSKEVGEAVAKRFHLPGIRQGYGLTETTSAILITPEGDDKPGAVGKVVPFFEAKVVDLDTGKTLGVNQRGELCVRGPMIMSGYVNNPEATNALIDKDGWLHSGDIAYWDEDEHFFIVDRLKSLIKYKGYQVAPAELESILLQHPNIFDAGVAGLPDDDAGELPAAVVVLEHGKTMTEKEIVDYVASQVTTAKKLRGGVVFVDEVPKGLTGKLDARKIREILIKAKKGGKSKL
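Purified P. pyralis luciferase, 10 nM final, with Km-level 10 uM D-luciferin and 10 uM ATP in 50 mM Tris acetate pH 7.5, 10 mM Mg acetate, 0.01% Tween-20, 0.05% BSA; 6-point qHTS titration about 60 µM downward; luminescence read.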
Rab9 promoter act: Rab9 promoter activation; Potency, µM (highest dose often 9.22 µM), without a hit: top-dose activation, negative = inhibition, actives largely listed as activators; AID 485297; Huh7 Rab9 promoter-luciferase reporter, luminescence, 24 h; actives 2.8% (n = 320,000); also: % of control where 0% means no effect; nearly all actives have a fitted effect of over 60% in size
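Cells were plated at 1500 per well in reduced-serum medium with 10% FBS and left 2 h. Compound in DMSO was then added for 24 h at 37 °C. Reporter signal was read by luminescence after 10 min with luciferase detection reagent.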
SMN2 splice enh: increases expression of the SMN2 splice variant; Potency, µM (titrated, usually from 46.1 µM), for inactives: at the highest dose activity change, positive = activation, most hits filed as activators; actives 2.8% (n = 210,000); HEK293 SMN2-luciferase splicing reporter, luminescence, 30-36 h; also: % of control where 0% means no effect; nearly all actives have a fitted effect of over 55% in size
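qHTS luciferase splicing reporter: luminescence rises when SMN2 exon 7 is included in transfected HEK293 cells. Compound exposure lasted 30-36 h at 37C, with 4.5 mM final sodium butyrate as control, followed by a ONE-Glo read.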
Numbers without * were called inactive. Calls follow the shape of the dose curve; as a rule, active = well fitted curve in the direction sought with a large enough effect; inconclusive = small, poorly fitted or top-dose-only effect, or another doubt; inactive = no such curve, though single readings can be large; an effect the other way counts as inactive or inconclusive. Potency is read from the fitted curve at half-maximal effect.

`O=C(N=c1nc2ccccn2s1)c1ccccc1` gave Luc counter 2.5µM*, NPC1 prom act 0.89µM*, FLuc counter 0.19µM*, Rab9 promoter act inconclusive and SMN2 splice enh 1.8µM*.
`CSc1cccc(-n2nnc(-c3nsc(NC(=O)c4cccs4)n3)c2C)c1` gave FLuc counter 2.7µM*.
Screening COc1ccc(-c2ccc3c(N)c(C(=O)Nc4cccc(C)c4)sc3n2)cc1 returned FLuc counter 1% and SMN2 splice enh 1.8µM*.
For CC(C)c1nnc(NC(=O)C2CCCO2)s1 (configuration not stated) the results were Luc counter -7%, NPC1 prom act 2%, FLuc counter -4% and Rab9 promoter act 4%.
For Cn1cnc2c(=O)oc3ccc(S(=O)(=O)N4CCN(c5ccccc5F)CC4)cc3c21 the results were FLuc counter -1%.
`Cc1cccc(-c2nc3scc(CCNS(=O)(=O)c4ccc(F)c(C(F)(F)F)c4)n3n2)c1` gave FLuc counter -2%.
COC(=O)c1c(C)n(-c2ccc(OC)cc2)c2ccc(O)cc12 was read as Luc counter -2%, NPC1 prom act -1%, FLuc counter 0%, Rab9 promoter act -4% and SMN2 splice enh 4.5µM*.
Screening COc1ccccc1N1CCN(C(=O)COc2ccc(C)cc2Br)CC1 returned Luc counter -2%, NPC1 prom act 2%, FLuc counter -2%, Rab9 promoter act -1% and SMN2 splice enh 1%.
`Cc1ccc(C)c(N2CCN(C(=O)CCS(=O)(=O)c3ccc4c(c3)CC(=O)N4C)CC2)c1` gave FLuc counter -7%.
COc1cccc(NC(=O)c2ccc3c(c2)C(=O)N(CC2CCCO2)C3=O)c1 (configuration not stated) was read as NPC1 prom act 3%, FLuc counter 17µM* and Rab9 promoter act 0%.
Screening CCCN1C(=O)S/C(=C\c2ccc(N3CCOCC3)cc2C)C1=O returned Luc counter -2%, NPC1 prom act 2µM*, FLuc counter 5.4µM*, Rab9 promoter act 2.2µM* and SMN2 splice enh 4%.
For Brc1ccc(-c2nnc(-c3ccco3)o2)cc1 the results were Luc counter -7%, NPC1 prom act 3.2µM*, FLuc counter 8.5µM* and Rab9 promoter act 4µM*.
Screening CCCCNC(=O)c1cc(-c2ccc(OC)cc2)on1 returned Luc counter -4%, NPC1 prom act 4µM*, FLuc counter 8.5µM*, Rab9 promoter act 3.2µM* and SMN2 splice enh 14µM*.
`Cc1ccc(-n2ncc(Cl)c2C(=O)NCc2ccccc2)cc1` gave NPC1 prom act inconclusive, FLuc counter 11µM* and Rab9 promoter act inconclusive.
Screening CN1C(C(=O)NC(C)(C)C)=CC(c2ccc3c(c2)OCO3)=NS1(=O)=O returned FLuc counter 7%.
For c1ccc2c(C3=NNC(=NC4CC4)SC3)c[nH]c2c1 the results were Luc counter -13%, NPC1 prom act inconclusive, FLuc counter 1.5µM*, Rab9 promoter act 0.63µM* and SMN2 splice enh 2µM*.
Screening COc1ccc(-c2cn(Cc3ccc(C(N)=O)cc3)c(-c3ccncc3)n2)cc1 returned NPC1 prom act 3.2µM*, FLuc counter 2.4µM* and Rab9 promoter act 2.5µM*.
`Nc1nc(-c2ccc(C(=O)O)cc2)cs1` gave Luc counter -4%, NPC1 prom act -8%, FLuc counter -9%, Rab9 promoter act -4% and SMN2 splice enh 5%.
For C[C@@H](C(=O)Nc1ccc2c(c1)OCCO2)n1c(=O)[nH]c2ccccc2c1=O the results were NPC1 prom act 3%, FLuc counter 15µM* and Rab9 promoter act 18%.
Screening Cc1cc(C)c2nc(N3CCC(C(=O)NCCCN4CCCC4=O)CC3)sc2c1 returned NPC1 prom act -8%, FLuc counter inconclusive and Rab9 promoter act -4%.
`CCc1cccc(NC(=O)c2ccc3c(c2)c(C)c(C)n3Cc2ccc(F)cc2)c1` gave FLuc counter 0%.
